Experimental data from the supplement of paper PMC6555819.

Key:
Assay in all cases: PBM binding z-score (relative to random genomic background probes); higher = stronger binding; sequences stand for … in GC…GCGATTGACAGCGTAGAATGAAGG
[1] = system: FXR:RXRa (NR concentration 270 nM, RXRa partner concentration 90 nM)
In short: (§1)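 Custom Agilent 4×180K protein-binding microarrays carried double-stranded probes. Their 34-nt variable regions held direct-repeat seeds, single-nucleotide variants, half-site ablations and random human genomic background sequences. Arrays were incubated 1 h with ligand-free nuclear receptor dimers in PBS pH 7.4, 2% milk, 0.02% Triton X-100, 1 mM DTT, 0.2 mg/mL BSA and 0.4 mg/ml salmon testes DNA. Antibodies against each partner (one per run) detected binding, and scanned fluorescence was regression-normalized. Binding z-scores use random background probes as reference.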

[2] = system: LXRa:RXRa (NR concentration 270 nM, RXRa partner concentration 90 nM)
In short: as §1

[3] = system: LXRa homodimer (NR concentration 270 nM)
In short: as §1

[4] = system: LXRb:RXRa (NR concentration 270 nM, RXRa partner concentration 90 nM)
In short: as §1

[5] = system: LXRb homodimer (NR concentration 270 nM)
In short: as §1

[6] = system: PPARg:RXRa (NR concentration 180 nM, RXRa partner concentration 90 nM)
In short: as §1

[7] = system: PPARg:RXRa 270nM:90nM, anti-RXR (NR concentration 270 nM, RXRa partner concentration 90 nM)
In short: as §1

[8] = system: PPARg:RXRa 30nM:10nM, anti-RXR (NR concentration 30 nM, RXRa partner concentration 10 nM)
In short: as §1

[9] = system: PPARg:RXRa 90nM:30nM, anti-RXR (NR concentration 90 nM, RXRa partner concentration 30 nM)
In short: as §1

[10] = system: PPARg:RXRa DBDmut IVT, anti-RXR (DBD mutation: RXRa K156A/R161A, NR concentration 270 nM, RXRa partner concentration 90 nM)
In short: as §1

[11] = system: PPARg:RXRa IVT, anti-PPARg (NR concentration 270 nM, RXRa partner concentration 90 nM)
In short: as §1

[12] = system: PPARg DBDmut:RXRa IVT, anti-PPARg (DBD mutation: PPARg1 K132A/R137A, NR concentration 270 nM, RXRa partner concentration 90 nM)
In short: as §1

[13] = system: PPARg DBDmut IVT, anti-PPARg (DBD mutation: PPARg1 K132A/R137A, NR concentration 270 nM)
In short: as §1

[14] = system: PPARg homodimer (NR concentration 180 nM)
In short: as §1

[15] = system: PXR:RXRa (NR concentration 270 nM, RXRa partner concentration 90 nM)
In short: as §1

[16] = system: PXR homodimer (NR concentration 270 nM)
In short: as §1

[17] = system: RARa homodimer (NR concentration 270 nM)
In short: as §1

[18] = system: PPARa:RXRa (NR concentration 270 nM, RXRa partner concentration 90 nM)
In short: as §1

[19] = system: RARa:RXR (NR concentration 270 nM, RXRa partner concentration 90 nM)
In short: as §1

[20] = system: RARb:RXRa (NR concentration 270 nM, RXRa partner concentration 90 nM)
In short: as §1

Row | Sequence | PBM binding z-score [1] | PBM binding z-score [2] | PBM binding z-score [3] | PBM binding z-score [4] | PBM binding z-score [5] | PBM binding z-score [6] | PBM binding z-score [7] | PBM binding z-score [8] | PBM binding z-score [9] | PBM binding z-score [10] | PBM binding z-score [11] | PBM binding z-score [12] | PBM binding z-score [13] | PBM binding z-score [14] | PBM binding z-score [15] | PBM binding z-score [16] | PBM binding z-score [17] | PBM binding z-score [18] | PBM binding z-score [19] | PBM binding z-score [20]
1 | CATCCAAGGTCAAAGGTCAGTGAAGAGATGACGG | 8.63 | 7.28 | 5.11 | 7.03 | 3.15 | 11.1 | 9.75 | 8.73 | 10.8 | 4.07 | 6.54 | 2.71 | 3.63 | 5.52 | 7.36 | 2.53 | 3.93 | – | – | –
2 | CTATATAGGTTAAGGGGGTCATTCAGTTTGAAAG | 6.35 | 5.57 | 2.95 | 6.48 | – | 8.85 | 8.04 | 6.09 | 8.09 | 7.39 | 7.38 | – | – | 4.56 | 6.35 | 12.1 | 1.99 | 6.33 | 6.42 | 3.91
3 | TCAAGTAGGTTACGGGGGCATTCAGGGATGAAGA | 3.28 | 3.4 | 1.53 | 5.4 | – | 7.97 | 7.05 | 6.15 | 6.95 | 6.98 | 7.48 | – | – | 3.45 | 3.45 | 2.97 | 1.26 | 4.49 | 3.18 | –
4 | TCGAGTAGGTTACGGGGGCATTCTGGGATGAAGA | 2.21 | 2.51 | 0.493 | 5.03 | – | 6.17 | 5.55 | 3.42 | 4.95 | 5.04 | 5.91 | – | – | 1.3 | 2.85 | 1.48 | -0.159 | 4.23 | 2.92 | 2.27
5 | TTACCAAGGTGAAAGGTCATTGATGCACGCCTTG | 6.65 | 6.17 | 4.61 | 5.39 | 1.12 | – | 9.21 | 9.49 | 10.9 | 2.98 | 6.12 | 1.63 | 2.28 | 5.67 | 6.35 | 2.25 | 2.09 | – | – | 4.86
6 | CTATGTAGGTTAAGGAGGTCATTCAGTTTGAAAG | 3.87 | 4.84 | 4.54 | 3.92 | – | 6.14 | 5.71 | 3.14 | 5.11 | 7 | 7.07 | – | – | 2.9 | 5.67 | 12 | 0.704 | 5.23 | 4.51 | –
7 | TCGAGTAGGTTACGGGGGCATTCATGGATGAAGA | 2.37 | 2.82 | 0.637 | 4.75 | – | 6.11 | 5.78 | 3.34 | 4.94 | 5.12 | 5.88 | – | – | 1.86 | 3.32 | 1.27 | 0.144 | 4.29 | 2.88 | 2.51
8 | CTTACTGGGCCAAAGGTCATTGATTCCAATGCTC | 5.59 | 5.54 | 4.28 | 5.06 | 0.936 | – | 11.2 | 14.3 | 13.6 | 7.41 | 8.39 | 2.55 | 2.05 | 5.08 | 5.66 | 2.72 | 1.85 | – | 7.06 | 4.62
